# Measured values as given in PubChem BioAssay (NCATS).
# Inconclusive results are not listed. Where a call stands in place of a potency, no number is given. Active and inactive are the calls of the source. Unless noted, calls follow the shape of the dose curve; as a rule, active = well fitted curve in the direction sought with a large enough effect; inconclusive = small, poorly fitted or top-dose-only effect, or another doubt; inactive = no such curve, though single readings can be large; an effect the other way counts as inactive or inconclusive.
# How the values were obtained:
# [1] = Primary qHTS for inhibitors of nuclear receptor binding SET domain protein 2 (NSD2) in an isogenic RCH-ACV NSD2 p.E1099K mutant (9B) (AID 1645876); also: potency is read from the fitted curve at half-maximal effect; nearly all actives have a fitted effect of over 70% in size
# [2] = Primary qHTS for inhibitors of nuclear receptor binding SET domain protein 2 (NSD2) in an RCH-ACV wild type WT cells (2C) (AID 1645877); also: potency is read from the fitted curve at half-maximal effect; nearly all actives have a fitted effect of over 70% in size
# [3] = target: Glutathione peroxidase 1 (Homo sapiens) (UniProt P07203); test: Primary qHTS Assay for Inhibitors of Recombinant Selenoprotein Glutathione Peroxidase 1 (GPX1) (AID 1845191); also: nearly all actives have a fitted effect of over 65% in size
# Outline: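 GR-coupled readout: NADPH consumption tracked by fluorescence, ex 340/em 450 nm, at t=0 and after 15 min at RT. Final mix 10 nM GPX1, 1 mM GSH, 0.5 mM CHP, 0.5 mM NADPH, 100 nM GR, 0.01% BSA, following 30 min enzyme–compound preincubation.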
# [4] = target: Phospholipid hydroperoxide glutathione peroxidase GPX4 (Homo sapiens) (UniProt P36969); test: Primary qHTS Assay for Inhibitors of Recombinant Selenoprotein Glutathione Peroxidase 4 (GPX4) (AID 1845192); settings: outcome: dose series up to 50 µM unless noted; also: nearly all actives have a fitted effect of over 65% in size
# Outline: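 Steps: GPX4 plus compound, 30 min RT; add GR/GSH/NADPH master mix; start with cumene hydroperoxide; read 340/450 nm fluorescence at 0 and 15 min. Finals were 200 nM GPX4, 1 mM GSH, 0.5 mM CHP, 0.5 mM NADPH, 100 nM GR.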
# [5] = qHTS drug screen for cell cycle checkpoint inhibitors in PARPi-resistant BRCA-mutant ovarian cancer cell lines. (AID 1963452; calls by dose curve; also: potency is read from the fitted curve at half-maximal effect); settings: PEO1/OlaR viability, CellTiter-Glo luminescence, 96 h; for Z-AUC: stronger effect = lower value
# Outline: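 PEO1, PEO4 and PEO1/OlaR ovarian cancer cells, 600 per well, exposed 96 h at 37C to a dilution series. Viability read by CellTiter-Glo luminescence, normalized to DMSO and empty wells; activity summarized as Z-AUC.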
# [6] = qHTS assay to identify inhibitors of the type 1 interferon - major histocompatibility complex class I in skeletal muscle: Counter screen cell viability and HiBit confirmation (AID 1347412); settings: iHSKM muscle cells + IFN-b, HiBiT or CellTiter-Glo, 24 h; for activity change, negative = inhibition: at 45.9 µM (top of the series); also: potency is read from the fitted curve at half-maximal effect; as to all read-outs here: nearly all actives have a fitted effect of over 60% in size
# Outline: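 CRISPR HLA-B*08:01-HiBit immortalized human myoblasts (C25cl48) stimulated with 4 ng/ml IFN-beta and compounds (12-point 1:3, top 46 uM final) for 24 h at 37 C. Duplicate plates read by HiBit lytic luminescence or CellTiter Glo ATP.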
# [7] = Validation of Assay for Modulators of Lamin A Splicing (AID 1459; active = well fitted curve in the direction sought with a large enough effect in the signal ratio; the % refers to the signal ratio;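 also: cells exposed to compound for two days before reading; ratio rise marks activators and ratio drop marks inhibitors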)
# Outline: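 S3 HeLa stably expressing lamin A-EGFP splicing minigene and DsRed2, 600 cells/well in Opti-MEM with 2% FBS, treated 48 h at 37C; laser-scanning cytometry gives GFP/RFP total intensity ratio; ancitabine positive control, 0.5% DMSO vehicle.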
# [8] = target: DNA repair nuclease/redox regulator APEX1 (Homo sapiens) (UniProt P27695); test: qHTS Validation Assay for Inhibitors of the Human Apurinic/apyrimidinic Endonuclease 1 (APE1) (AID 1705;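 also: TAMRA fluorescence gain over two minutes as APE1 cuts a quenched THF abasic duplex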)
# Outline: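 Fluorogenic double-stranded THF abasic-site substrate (5'-TAMRA/3'-BHQ-2), 50 nM final. Enzyme preincubated with compound 15 min at room temperature, then substrate added. Kinetic fluorescence (ex 525/em 598 nm) read three times at 60 s intervals; activity taken as third-minus-first read difference.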
# [9] = Counterscreen for APE1 Inhibitors: Fluorescent Dye Displacement Validation Assay (AID 1707)
# Outline: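 Counterscreen flags promiscuous DNA binders: compounds displacing ThO from duplex DNA (abasic THF site, 50 nM) reduce 540 nm emission (480 nm excitation). ThO 250 nM final; Tris-HCl pH 7.5 with NaCl, MgCl2 and Tween-20.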
# [10] = target: Endonuclease 4 (Escherichia coli (strain K12)) (UniProt P0A6C1); test: Counterscreen for APE1 Inhibitors: qHTS Validation Assay for Inhibitors of Endonuclease IV (AID 1708)
# Outline: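 Read-out: fluorescence rise (ex 525/em 598 nm) from incision of a TAMRA/BHQ-2 double-stranded THF abasic-site substrate (50 nM), measured kinetically; third-minus-first read difference gave reaction progress. Enzyme 2 nM.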
# [11] = qHTS for differential inhibitors of proliferation of Plasmodium falciparum line Dd2 (AID 1882); settings: Potency: Plasmodium falciparum Dd2 proliferation inhibition;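 also: compound exposure of 72 h on infected erythrocytes; nearly all actives have a fitted effect of over 65% in size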
# Outline: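 RBC culture, 0.3% parasitemia / 2.5% Hct final; cpd added by pin tool in DMSO; 72 h, 37 C, 5% CO2; lysis buffer + SYBR Green I, o/n RT dark; FI 485/535; norm. to artemisinin 0.29 uM and DMSO.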
# [12] = target: ATP-dependent DNA helicase Q1 (Homo sapiens) (UniProt P46063); test: qHTS Validation Assay for Inhibitors of RecQ-Like Dna Helicase 1 (RECQ1) (AID 2353)
# Outline: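 RECQ1T1 50 nM; forked duplex (20 bp + 30-nt ss tails) 200 nM, ATP 2 mM final; pH 8.0, 2 mM MgCl2, 2.5 ug/ml poly(dI-dC); 15 min compound preincubation; discontinuous kinetic read over 2 h at RT.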
# [13] = Validation screen for small molecules that induce DNA re-replication in MCF 10A normal breast cells (AID 463097); also: nearly all actives have a fitted effect of over 60% in size
# Outline: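 MCF 10A cells exposed to compound 48 hr at 37 C, 5% CO2, then Hoechst-stained 40 min. Laser-scanning imaging of nuclear DNA content (405 nm ex, 500-530 nm em); re-replication scored as rise in nuclei with elevated fluorescence intensity.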
# [14] = target: M-phase phosphoprotein 8 (Homo sapiens) (UniProt Q99549); test: qHTS Validation Assay for Inhibitors for MPP8 Chromodomain Interactions with Methylated Histone Tails (AID 488949); also: top concentration of the series differs between compounds; nearly all actives have a fitted effect of over 55% in size
# Outline: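 MPP8 (50 nM) was pre-bound to 50 nM biotinylated H3(1-18)K9me3 peptide in PBS pH 7.4 with 0.01% Tween-20. Compounds were then added for 30 min at room temperature, and complex disruption was read by AlphaScreen with streptavidin donor and nickel-chelate acceptor beads.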
# [15] = target: Transient receptor potential cation channel subfamily V member 1 (Homo sapiens) (UniProt Q8NER1); test: HTS Assay for Compounds that Act as Enhancers of the Vanilloid Receptor 1 (AID 488979)
# Outline: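 TRPV1 cells loaded with Fluo-8 calcium dye; compound added and Ca2+ signal (ex 480/em 520 nm) followed 3 min, then capsaicin at EC20 added and read 2 more min to detect enhancement.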
# [16] = target: Thyrotropin receptor (Homo sapiens) (UniProt P16473); test: qHTS Assay for Antagonists of the Thyroid Stimulating Hormone Receptor (AID 488980)
# Outline: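 TSHR-transfected HEK293 cells (2000/well) in HEPES-buffered HBSS with 70 uM RO 20-1724 were stimulated with 4 nM TSH (EC80, final) in the presence of compound. cAMP was measured by HTRF competition after lysis and 30 min at RT.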
# [17] = target: Galactokinase (Homo sapiens) (UniProt P51570); test: qHTS Validation Assay for Inhibitors of Human Galactokinase (GALK) (AID 493189)
# Outline: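 GALK (5 nM) with 35 uM ATP and 100 uM galactose in HEPES pH 8.0 with MgCl2, NaCl, DTT and BSA. Reaction ran 1 h at room temperature. Residual ATP read by Kinase-Glo Plus luminescence.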
# [18] = Validation screen for small molecules that induce DNA re-replication in SW480 colon adenocarcinoma cells (AID 504364)
# Outline: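 Hoechst-stained SW480 nuclei, imaged at 405 nm excitation after 48 hr compound exposure, were counted for elevated DNA content as the re-replication signal.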
# [19] = measured here: PEO1 parental Z-AUC
# Sequence of Phospholipid hydroperoxide glutathione peroxidase GPX4 (Homo sapiens) (P36969 whole entry, looked up): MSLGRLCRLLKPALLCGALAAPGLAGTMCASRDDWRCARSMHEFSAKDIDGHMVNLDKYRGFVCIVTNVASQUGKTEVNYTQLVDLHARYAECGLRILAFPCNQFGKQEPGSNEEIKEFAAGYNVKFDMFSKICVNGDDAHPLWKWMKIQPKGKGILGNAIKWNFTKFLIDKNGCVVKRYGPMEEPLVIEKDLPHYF
# Sequence of DNA repair nuclease/redox regulator APEX1 (Homo sapiens) (P27695 whole entry, looked up): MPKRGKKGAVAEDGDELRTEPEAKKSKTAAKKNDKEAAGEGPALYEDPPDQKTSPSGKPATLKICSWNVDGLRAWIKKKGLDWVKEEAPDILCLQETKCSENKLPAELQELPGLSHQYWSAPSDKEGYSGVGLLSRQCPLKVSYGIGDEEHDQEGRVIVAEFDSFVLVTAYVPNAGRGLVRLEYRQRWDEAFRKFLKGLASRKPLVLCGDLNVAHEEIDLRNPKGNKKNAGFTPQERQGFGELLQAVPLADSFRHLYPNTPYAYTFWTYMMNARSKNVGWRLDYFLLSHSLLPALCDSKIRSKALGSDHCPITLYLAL
# Sequence of Transient receptor potential cation channel subfamily V member 1 (Homo sapiens) (Q8NER1 whole entry, looked up): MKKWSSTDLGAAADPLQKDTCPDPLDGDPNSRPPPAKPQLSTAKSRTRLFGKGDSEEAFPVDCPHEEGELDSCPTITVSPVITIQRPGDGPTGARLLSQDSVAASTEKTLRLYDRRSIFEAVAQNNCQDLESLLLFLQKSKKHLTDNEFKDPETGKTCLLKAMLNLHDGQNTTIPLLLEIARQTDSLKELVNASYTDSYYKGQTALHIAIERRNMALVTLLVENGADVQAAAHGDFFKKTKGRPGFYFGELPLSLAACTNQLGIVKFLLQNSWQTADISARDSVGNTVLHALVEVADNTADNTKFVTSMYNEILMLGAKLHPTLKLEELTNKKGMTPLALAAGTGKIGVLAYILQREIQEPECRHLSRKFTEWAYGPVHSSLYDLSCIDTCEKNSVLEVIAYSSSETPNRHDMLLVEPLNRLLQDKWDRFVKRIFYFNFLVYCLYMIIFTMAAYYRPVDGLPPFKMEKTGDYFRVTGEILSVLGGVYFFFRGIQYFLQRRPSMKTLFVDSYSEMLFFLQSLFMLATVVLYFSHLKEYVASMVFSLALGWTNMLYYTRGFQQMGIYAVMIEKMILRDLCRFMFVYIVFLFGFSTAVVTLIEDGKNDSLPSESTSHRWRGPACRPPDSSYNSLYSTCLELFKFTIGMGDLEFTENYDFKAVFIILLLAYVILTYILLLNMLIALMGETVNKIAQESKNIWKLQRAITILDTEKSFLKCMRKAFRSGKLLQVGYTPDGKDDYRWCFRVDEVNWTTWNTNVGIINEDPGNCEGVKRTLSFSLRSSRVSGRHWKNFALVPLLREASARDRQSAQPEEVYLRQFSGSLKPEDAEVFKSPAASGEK
# Sequence of Thyrotropin receptor (Homo sapiens) (P16473 whole entry, looked up): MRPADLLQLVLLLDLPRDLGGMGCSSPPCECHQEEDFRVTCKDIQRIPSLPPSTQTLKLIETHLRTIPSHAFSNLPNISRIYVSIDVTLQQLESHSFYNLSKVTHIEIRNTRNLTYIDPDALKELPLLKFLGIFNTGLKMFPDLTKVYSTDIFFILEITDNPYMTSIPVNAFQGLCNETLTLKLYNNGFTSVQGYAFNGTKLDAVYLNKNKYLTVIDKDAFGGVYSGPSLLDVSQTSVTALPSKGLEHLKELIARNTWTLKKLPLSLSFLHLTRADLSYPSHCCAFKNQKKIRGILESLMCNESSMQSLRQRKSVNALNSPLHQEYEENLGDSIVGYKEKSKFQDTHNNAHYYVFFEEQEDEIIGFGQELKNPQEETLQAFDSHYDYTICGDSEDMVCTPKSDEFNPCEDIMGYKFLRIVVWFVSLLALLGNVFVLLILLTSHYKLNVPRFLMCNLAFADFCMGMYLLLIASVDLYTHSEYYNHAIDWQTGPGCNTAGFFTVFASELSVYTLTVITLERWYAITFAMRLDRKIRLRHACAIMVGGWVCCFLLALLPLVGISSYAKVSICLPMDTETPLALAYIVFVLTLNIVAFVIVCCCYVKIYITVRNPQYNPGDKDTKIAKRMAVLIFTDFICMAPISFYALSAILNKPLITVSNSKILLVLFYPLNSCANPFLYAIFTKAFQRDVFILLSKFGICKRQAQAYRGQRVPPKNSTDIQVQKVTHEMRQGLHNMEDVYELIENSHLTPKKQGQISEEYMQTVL
# Sequence of Galactokinase (Homo sapiens) (P51570 whole entry, looked up): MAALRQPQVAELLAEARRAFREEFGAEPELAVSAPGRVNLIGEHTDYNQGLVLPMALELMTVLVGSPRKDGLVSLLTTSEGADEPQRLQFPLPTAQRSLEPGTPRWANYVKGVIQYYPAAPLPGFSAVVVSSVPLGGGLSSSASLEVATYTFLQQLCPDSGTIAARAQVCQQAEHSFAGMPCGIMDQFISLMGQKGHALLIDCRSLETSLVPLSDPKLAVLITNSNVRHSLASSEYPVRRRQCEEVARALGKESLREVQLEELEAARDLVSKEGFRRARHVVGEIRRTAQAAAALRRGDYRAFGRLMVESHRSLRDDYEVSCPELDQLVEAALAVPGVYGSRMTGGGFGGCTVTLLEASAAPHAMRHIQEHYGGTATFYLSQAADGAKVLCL
# Sequence of M-phase phosphoprotein 8 (Homo sapiens) (Q99549 whole entry, looked up): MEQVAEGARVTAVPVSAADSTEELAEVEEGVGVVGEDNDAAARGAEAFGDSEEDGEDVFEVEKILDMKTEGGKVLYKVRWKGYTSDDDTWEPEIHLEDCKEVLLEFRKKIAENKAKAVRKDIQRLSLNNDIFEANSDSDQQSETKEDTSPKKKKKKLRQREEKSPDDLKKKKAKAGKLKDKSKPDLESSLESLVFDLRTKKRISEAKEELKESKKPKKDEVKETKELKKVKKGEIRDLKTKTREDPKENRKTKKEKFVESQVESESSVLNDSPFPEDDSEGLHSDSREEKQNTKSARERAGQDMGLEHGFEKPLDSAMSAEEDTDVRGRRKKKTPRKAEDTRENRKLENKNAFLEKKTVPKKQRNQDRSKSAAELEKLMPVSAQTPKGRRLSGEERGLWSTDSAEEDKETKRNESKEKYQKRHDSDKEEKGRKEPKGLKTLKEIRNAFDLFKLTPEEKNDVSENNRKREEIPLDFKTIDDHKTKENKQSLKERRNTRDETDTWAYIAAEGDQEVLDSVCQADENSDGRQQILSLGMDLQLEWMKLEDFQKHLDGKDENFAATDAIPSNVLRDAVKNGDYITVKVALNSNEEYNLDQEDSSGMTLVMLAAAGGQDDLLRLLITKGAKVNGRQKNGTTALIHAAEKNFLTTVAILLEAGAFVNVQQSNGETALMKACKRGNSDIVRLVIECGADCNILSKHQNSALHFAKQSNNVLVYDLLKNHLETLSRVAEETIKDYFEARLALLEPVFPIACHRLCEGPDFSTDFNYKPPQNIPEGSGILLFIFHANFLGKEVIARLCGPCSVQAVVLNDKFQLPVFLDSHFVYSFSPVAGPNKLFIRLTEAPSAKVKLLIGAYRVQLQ
# Sequence of ATP-dependent DNA helicase Q1 (Homo sapiens) (P46063 whole entry, looked up): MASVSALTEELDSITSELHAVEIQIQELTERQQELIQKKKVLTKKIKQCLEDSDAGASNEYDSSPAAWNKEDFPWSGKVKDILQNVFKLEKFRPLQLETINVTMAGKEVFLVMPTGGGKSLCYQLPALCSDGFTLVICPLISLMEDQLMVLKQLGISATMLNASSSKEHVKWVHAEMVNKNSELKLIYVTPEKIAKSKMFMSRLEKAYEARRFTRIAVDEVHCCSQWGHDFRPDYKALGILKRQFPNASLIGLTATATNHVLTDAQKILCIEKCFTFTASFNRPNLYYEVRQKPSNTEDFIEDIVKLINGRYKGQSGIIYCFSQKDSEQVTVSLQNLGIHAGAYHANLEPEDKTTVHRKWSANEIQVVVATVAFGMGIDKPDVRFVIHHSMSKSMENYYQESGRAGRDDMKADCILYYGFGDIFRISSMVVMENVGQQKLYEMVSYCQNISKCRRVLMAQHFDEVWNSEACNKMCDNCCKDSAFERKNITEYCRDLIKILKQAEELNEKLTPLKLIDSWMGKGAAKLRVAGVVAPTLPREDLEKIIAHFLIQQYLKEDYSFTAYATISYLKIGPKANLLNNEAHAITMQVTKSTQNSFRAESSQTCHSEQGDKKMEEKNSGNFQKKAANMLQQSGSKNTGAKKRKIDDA
# Sequence of Glutathione peroxidase 1 (Homo sapiens) (P07203 whole entry, looked up): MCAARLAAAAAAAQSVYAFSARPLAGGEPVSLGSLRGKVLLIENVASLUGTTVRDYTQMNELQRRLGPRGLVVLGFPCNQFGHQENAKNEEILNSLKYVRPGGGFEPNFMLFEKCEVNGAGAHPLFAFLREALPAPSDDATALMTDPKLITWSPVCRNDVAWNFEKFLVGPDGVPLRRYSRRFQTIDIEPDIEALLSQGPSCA
compound,measurement,setting,value
C[C@@H](Oc1cc(C(=O)Nc2ccc(C(=O)N3CCN(C)CC3)cc2)nnc1N)c1c(Cl)ccc(F)c1Cl,Potency,[1],2630 nM (active)
same,Potency,[2],1480 nM (active)
same,Potency,[3],inactive
same,Potency,[4],inactive
same,Z-AUC,[5],-0.576 (inactive)
same,Z-AUC,[5]; [19],-1.08
same,Z-AUC,[5]; measured here: PEO4 Z-AUC,-1.2
same,"activity change, negative = inhibition",[6]; HiBiT,-32.5% (inactive)
CCS(=O)(=O)Nc1ccc(Oc2ccc(F)cc2F)c(-c2cn(C)c(=O)c3[nH]ccc23)c1,Potency,[1],13.2 nM (active)
same,Potency,[2],7.4 nM (active)
same,Potency,[4],inactive
same,Potency,[5],38.9 nM (active)
same,Z-AUC,[5]; [19],-1.41
same,Z-AUC,[5]; measured here: PEO4 Z-AUC,-1.58
same,Potency,[6]; HiBiT,55.7 nM (active)
same,"activity change, negative = inhibition",[6]; Viability,-28.2% (inactive)
CCn1c(=O)c2[nH]c(-c3ccccc3)nc2n(CC)c1=O,outcome,[7],inactive
same,Potency,[8],inactive
same,Potency,[9],inactive
same,outcome,[10],inactive
same,Potency,[11],inactive
same,Potency,[12],inactive
same,outcome,[13],inactive
same,Potency,[14],inactive
same,outcome,[15],inactive
same,outcome,[16],inactive
same,outcome,[17],inactive
same,outcome,[18],inactive
O=[N+]([O-])c1ccc(CSc2ncnc3c2ncn3[C@@H]2O[C@H](CO)[C@H](O)[C@H]2O)cc1,outcome,[7],inactive
same,Potency,[8],inactive
same,Potency,[9],inactive
same,outcome,[10],inactive
same,Potency,[12],inactive
same,outcome,[13],inactive
same,Potency,[14],inactive
same,outcome,[15],inactive
same,outcome,[16],inactive
same,outcome,[17],inactive
same,outcome,[18],inactive
CC/C(=C(/c1ccc(O)cc1)c1ccc(OCCNC)cc1)c1ccccc1,Potency,[1],33200 nM (active)
same,Potency,[3],inactive
same,Potency,[4],inactive
same,Z-AUC,[5],0.452 (inactive)
same,Z-AUC,[5]; [19],0.257
same,Z-AUC,[5]; measured here: PEO4 Z-AUC,-0.283
same,"activity change, negative = inhibition",[6]; HiBiT,-7.57% (inactive)
same,"activity change, negative = inhibition",[6]; Viability,-19.4% (inactive)
